Most compounds without a hit are left out; they make up all but 8.3% or so of the library.
Gal4-VP16 FLuc: VP16 counterscreen qHTS for inhibitors of ROR gamma transcriptional activity | 310,000 tested, 3.5% active | Drosophila S2 Gal4-VP16 UAS-luciferase, luminescence, 20 h | AID 2546, 2010 | Potency, µM (titrated, usually from 53.6 µM), usual class: inhibitors;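 note: Gal4-VP16 expression switched on by copper sulfate through the metallothionein promoter; nearly all actives have a fitted effect of over 50% in size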
SW480 rerep: A quantitative high throughput screen for small molecules that induce DNA re-replication in SW480 colon adenocarcinoma cells; Potency, µM (doses to about 46.1 µM), hits mostly activators; AID 624297, 2012; SW480 DNA re-replication, Hoechst DNA content imaging, 48 h; 340,000 tested, 1.8% active; note: nearly all actives have a fitted effect of over 55% in size
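Compounds, transferred as 23 nL by pin tool, were incubated with cells for 48 hr; DNA content per nucleus was then quantified by Hoechst staining and fluorescence plate imaging.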
RORg inh: qHTS for inhibitors of ROR gamma transcriptional activity | Nuclear receptor ROR-gamma (Mus musculus), P51450 | Drosophila S2 Gal4-RORgamma UAS-luciferase reporter, 20 h | Potency, µM (doses to about 53.6 µM), usual class: inhibitors | 310,000 tested, 5.4% active; note: nearly all actives have a fitted effect of over 60% in size
Target sequence (P51450 whole entry, looked up, the tested form may be a part): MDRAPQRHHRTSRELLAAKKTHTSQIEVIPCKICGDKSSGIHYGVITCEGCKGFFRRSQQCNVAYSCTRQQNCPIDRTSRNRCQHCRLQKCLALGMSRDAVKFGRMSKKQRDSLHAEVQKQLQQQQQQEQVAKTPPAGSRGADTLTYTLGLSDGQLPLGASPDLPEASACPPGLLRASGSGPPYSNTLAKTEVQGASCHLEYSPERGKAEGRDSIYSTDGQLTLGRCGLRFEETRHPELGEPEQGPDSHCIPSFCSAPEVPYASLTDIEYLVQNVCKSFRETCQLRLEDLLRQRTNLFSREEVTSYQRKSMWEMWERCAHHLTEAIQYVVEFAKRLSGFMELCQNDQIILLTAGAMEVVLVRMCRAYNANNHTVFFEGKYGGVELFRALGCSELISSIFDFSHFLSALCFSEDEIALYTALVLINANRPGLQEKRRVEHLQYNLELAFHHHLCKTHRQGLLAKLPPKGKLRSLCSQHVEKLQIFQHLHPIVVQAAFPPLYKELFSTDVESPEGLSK
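Using a luciferase readout, inhibitors were identified by reduced reporter activity in Drosophila cells coexpressing a copper-inducible Gal4–ROR gamma fusion and UAS-driven Photinus luciferase, incubated 20 hr after 700 uM copper sulfate.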
Giardia killer: Small Molecules that selectively kill Giardia lamblia: qHTS. Giardia lamblia trophozoite viability. activity change, % at 7.66 µM, hits read low. 340,000 tested, 0.15% active; in the data active = activity change below about -80%; inconclusive = between about -30% and that limit;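 note: parasites exposed to compound for two days anaerobically before the ATP read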
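Trophozoites 100 cells/well + cpd; 48 hrs, 37 deg C, anaerobic. ATPLite 1-Step added, 15-30 min RT, luminescence read (ATP-based viability).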
MCF10A rerep: A quantitative high throughput screen for small molecules that induce DNA re-replication in MCF 10a normal breast cells; Potency, µM (highest dose often 46.1 µM), most hits filed as activators; 350,000 tested, 2.9% active; MCF 10A DNA re-replication, Hoechst nuclear intensity, 48 h; note: nearly all actives have a fitted effect of over 50% in size
Chronic BCR inh: qHTS Assay to Find Inhibitors of Chronic Active B-Cell Receptor Signaling; ABC-DLBCL IkBa-CBG/CBR reporter, luminescence ratio, 4 h; Potency, µM (series often up to 46.1 µM), actives largely listed as inhibitors; 340,000 tested, 0.05% active; AID 493014, 2011; active = well fitted inhibition curve with a large enough effect in the signal ratio, with a control signal flat, not every such curve was filed as active; inconclusive = small, poorly fitted or top-dose-only effect, or effect the other way, or a change in a side signal; the % refers to the signal ratio
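Concentration-response series (up to 46 uM) were applied to TMD8 dual-reporter cells for 4 h at 37C with doxycycline. Green/red ratio, after filter-overlap correction, defined %Activity; red signal alone was normalised to basal cells and zero luminescence.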
Of the large screens only hits and unclear results are named; the others gave an inactive call. Unless noted, calls come from the whole dose curve; as a rule, active = well fitted curve in the direction sought with a large enough effect; inconclusive = small, poorly fitted or top-dose-only effect, or another doubt; inactive = no such curve, though single readings can be large; an effect the other way counts as inactive or inconclusive.

COc1ccc(C)cc1S(=O)(=O)N1CCC2(CC1)OCCN2S(=O)(=O)c1ccccc1	none (no result: Gal4-VP16 FLuc, RORg inh)
CCOc1ccc(NC(=O)C(CC)n2nc(C)c3c(C)n(-c4ccccc4)nc3c2=O)cc1 (centres undefined)	none
CCCn1nnc(NC(=O)C(C)C)n1	none
CC(C)(C)C(=O)NNC(=O)C1CC1(c1ccccc1)c1ccccc1 (centres undefined)	none
COc1cc(S(=O)(=O)NCCCn2ccnc2)ccc1F	none
O=C1C(=O)c2c(C(=O)c3ccccc3)coc2-c2ccccc21	Gal4-VP16 FLuc 3.55µM, SW480 rerep inconclusive, RORg inh 6.31µM, MCF10A rerep 20.6µM, Chronic BCR inh inconclusive
COc1ccccc1-c1n[nH]c(=S)n1-c1ccccc1	Gal4-VP16 FLuc inconclusive, RORg inh 11.2µM, Chronic BCR inh inconclusive
CC(C)N=C1NN=C(c2cccs2)CS1	RORg inh 13µM
CC1CN(S(=O)(=O)c2cccc(C(=O)NCCC3=CCCCC3)c2)CC(C)O1 (centres undefined)	none (no result: Gal4-VP16 FLuc, RORg inh)
COc1cccc(C2CC(=O)Nc3cc4c(cc32)OCCO4)c1OC(C)C (centres undefined)	SW480 rerep inconclusive, RORg inh inconclusive, MCF10A rerep inconclusive
N=c1c(C(=O)NC2CCCCC2)cc2c(=O)n3ccccc3nc2n1CC1CCCO1 (centres undefined)	SW480 rerep 18µM, MCF10A rerep inconclusive, Chronic BCR inh inconclusive
COc1ccc(C2CC(c3cccs3)=NN2C(=O)c2ccccc2)cc1OC (centres undefined)	none
COc1ccc(OC)c(C2C(C(=O)Nc3ccc(C)cc3)=C(C)Nc3nnnn32)c1 (centres undefined)	none (no result: Gal4-VP16 FLuc, SW480 rerep, RORg inh, Giardia killer, MCF10A rerep)
Cc1snc(SCc2cccc(Cl)c2)c1C#N	none
O=C(Nc1ccc(Cc2ccncc2)cc1)c1cc([N+](=O)[O-])ccc1N1CCOCC1	none
O=C(Cc1cccs1)NNC(=S)NCc1ccco1	RORg inh 14.1µM
CCN(CC)CCOC(=O)c1ccc(NC(=O)c2cn(-c3ccccc3)nc2-c2cccs2)cc1	Gal4-VP16 FLuc inconclusive, RORg inh inconclusive, MCF10A rerep 20.6µM, Chronic BCR inh inconclusive
O=C(CNC(=O)c1ccc(Cl)cc1Cl)OCC(=O)N1CCCC1=O	none (no result: Gal4-VP16 FLuc, RORg inh)
O=C(Cc1ccccc1)NNC(=O)Nc1cccc(Cl)c1	none
COc1ccc(Cl)cc1NC(=O)CN(C)C(=O)c1cc2c(s1)CCCC2	SW480 rerep 18µM, MCF10A rerep inconclusive (no result: Gal4-VP16 FLuc, RORg inh)
Cc1cccc(C(C)C)c1NC(=O)CN1C(=O)NC(Cc2ccccc2)C1=O (centres undefined)	none (no result: Gal4-VP16 FLuc, RORg inh)
CC(C)(Cc1ccccc1)/[N+]([O-])=C\c1ccccc1	none (no result: Gal4-VP16 FLuc, RORg inh)
Cc1cc2cc3c(C)cc(=O)oc3c(C)c2o1	none
O=C1C(=O)N(CCN2CCOCC2)C(c2ccc([N+](=O)[O-])cc2)/C1=C(/O)c1ccc2c(c1)OCO2 (centres undefined)	Gal4-VP16 FLuc 11.2µM, SW480 rerep inconclusive, RORg inh 7.94µM, Chronic BCR inh inconclusive
Cc1cc(C)c(/C([O-])=C(/C(=S)Nc2ccc(SC(F)F)cc2)[n+]2ccccc2)cc1C	SW480 rerep inconclusive, RORg inh 11µM, MCF10A rerep inconclusive
COc1ccc(-c2nc3c4ccccc4n(CC(=O)N4CCN(c5ccccc5OC)CC4)c(=O)n3n2)cc1	none (no result: Gal4-VP16 FLuc, SW480 rerep, RORg inh, Giardia killer, MCF10A rerep)
CCN(CC(=O)NCc1ccc(Cl)cc1)Cc1cc(=O)n2ccsc2n1	none
COc1ccccc1C(=O)/C=C/c1ccc(N2CCCCC2)c([N+](=O)[O-])c1	Gal4-VP16 FLuc 6.3µM, SW480 rerep 18µM, RORg inh 5.6µM, Giardia killer inconclusive, MCF10A rerep 6.5µM, Chronic BCR inh inconclusive
O=C1C=C(c2cccc(Br)c2)C[C@@H](c2ccc(Cl)cc2)C1	none (no result: Gal4-VP16 FLuc, RORg inh)
CCCC(=O)NC(=S)N1CCN(c2ccc([N+](=O)[O-])cc2)CC1	Gal4-VP16 FLuc inconclusive, RORg inh 3.2µM
C=CCn1c(O)c(N=NC(=S)Nc2cccc(C)c2)c2ccccc21	Gal4-VP16 FLuc 0.45µM, SW480 rerep inconclusive, RORg inh 0.25µM, Chronic BCR inh inconclusive
CCCCC1=NN(C(=O)c2cccnc2)C(O)(C(F)(F)F)C1 (centres undefined)	Gal4-VP16 FLuc inconclusive, RORg inh 10µM, Chronic BCR inh inconclusive
COc1ccc(NC(=O)CCS(=O)(=O)c2ccc(Cl)cc2)cc1	none
